Measurements from ChEMBL document CHEMBL2218924, “A broad activity screen in support of a chemogenomic map for kinase signalling research and drug discovery” (Biochem J, 2013).

Target: T1, Serine/threonine-protein kinase haspin (Homo sapiens) (UniProt Q8TF76)
T1 sequence (whole entry): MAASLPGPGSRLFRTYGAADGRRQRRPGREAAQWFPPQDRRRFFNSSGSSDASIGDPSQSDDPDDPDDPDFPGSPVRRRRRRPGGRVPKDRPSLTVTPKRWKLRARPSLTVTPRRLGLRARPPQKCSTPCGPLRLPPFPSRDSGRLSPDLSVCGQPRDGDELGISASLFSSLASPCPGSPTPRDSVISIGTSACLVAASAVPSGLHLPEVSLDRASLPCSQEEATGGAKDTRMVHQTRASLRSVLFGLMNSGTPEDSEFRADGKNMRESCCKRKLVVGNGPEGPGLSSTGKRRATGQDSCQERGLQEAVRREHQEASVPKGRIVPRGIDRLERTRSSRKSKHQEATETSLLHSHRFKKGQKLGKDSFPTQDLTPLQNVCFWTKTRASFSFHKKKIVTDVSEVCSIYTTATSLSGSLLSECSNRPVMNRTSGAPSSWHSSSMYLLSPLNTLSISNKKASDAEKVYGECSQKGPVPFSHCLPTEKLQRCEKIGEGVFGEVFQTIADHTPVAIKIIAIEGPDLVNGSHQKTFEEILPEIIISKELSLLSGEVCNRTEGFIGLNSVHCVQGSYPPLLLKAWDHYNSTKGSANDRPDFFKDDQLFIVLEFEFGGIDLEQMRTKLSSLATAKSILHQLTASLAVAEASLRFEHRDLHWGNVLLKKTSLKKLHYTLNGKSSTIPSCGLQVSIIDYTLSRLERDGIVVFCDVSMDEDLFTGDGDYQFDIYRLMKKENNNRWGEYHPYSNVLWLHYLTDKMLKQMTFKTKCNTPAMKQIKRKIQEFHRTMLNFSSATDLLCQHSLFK
Settings: at 1 µM

Point of comparison: O=C1Nc2ccccc2/C1=C\c1c(Cl)[nH]c2ccccc12, residual activity 85%. Against it:
- Cn1sc(=O)n(Cc2ccccc2)c1=O — lower, 77%
- Nc1n[nH]c2nc3ccccc3nc12 — higher, 96%
- O=C1Cc2c([nH]c3ccc(Br)cc23)-c2ccccc2N1 — lower, 60%
- NCCNc1ncc(C(N)=O)c(Nc2cccc(C(F)(F)F)c2)n1 — lower, 44%
- NC(=O)c1cccc(-c2cc(Nc3ccc(OC(F)(F)F)cc3)ncn2)c1 — lower, 84%
- Nc1nccc(-c2c(-c3ccc(F)cc3)ncn2C2CCNCC2)n1 — lower, 54%
- COc1ccc(-c2cnc3c(-c4ccsc4)cnn3c2)cc1 — higher, 95%
- O=S(=O)(c1cccc2cnccc12)N1CCCNCC1 — lower, 60%
- Cc1cc(C)c(/C=C2\C(=O)Nc3ccccc32)[nH]1 — higher, 100%
- O=S(=O)(NCCNC/C=C/c1ccc(Br)cc1)c1cccc2cnccc12 — lower, 7%
- O=C(c1ccccc1)c1ccc(N2CCOCC2)cc1O — higher, 98%
- NC(=O)c1ccc(-c2nc(-c3ccc4c(c3)OCCO4)c(-c3ccccn3)[nH]2)cc1 — higher, 95%
- CCCCc1c(-c2ccc(O)cc2)[nH]c2nccnc12 — lower, 34%

Target: T1, Serine/threonine-protein kinase haspin (Homo sapiens)
Settings: at 10 µM

Point of comparison: Fc1ccc(-c2nc3n(c2-c2ccncc2)CCS3)cc1, residual activity 96%. Against it:
- O=c1cc(N2CCOCC2)oc2c(-c3ccccc3)cccc12 — lower, 54%
- N#C/C(=C\c1ccc(O)c(O)c1)C(=O)NCc1ccccc1 — lower, 48%
- Nc1n[nH]c2nc3ccccc3nc12 — lower, 41%
- O=C1Cc2c([nH]c3ccc(Br)cc23)-c2ccccc2N1 — lower, 44%
- NCCNc1ncc(C(N)=O)c(Nc2cccc(C(F)(F)F)c2)n1 — lower, 7%
- NC(=O)c1cccc(-c2cc(Nc3ccc(OC(F)(F)F)cc3)ncn2)c1 — lower, 65%
- Nc1nccc(-c2c(-c3ccc(F)cc3)ncn2C2CCNCC2)n1 — lower, 36%
- CN([C@@H](Cc1ccc(OS(=O)(=O)c2cccc3cnccc23)cc1)C(=O)N1CCN(c2ccccc2)CC1)S(=O)(=O)c1cccc2cnccc12 — lower, 57%
- O=c1c(-c2ccc(F)cc2)c(-c2ccncc2)[nH]n1-c1ccc(Cl)cc1 — lower, 75%
- COc1ccc(-c2cnc3c(-c4ccsc4)cnn3c2)cc1 — lower, 83%
- O=S(=O)(c1cccc2cnccc12)N1CCCNCC1 — lower, 8%
- Cc1cc(C)c(/C=C2\C(=O)Nc3ccccc32)[nH]1 — lower, 77%
- O=S(=O)(NCCNC/C=C/c1ccc(Br)cc1)c1cccc2cnccc12 — lower, 0%
- O=C(c1ccccc1)c1ccc(N2CCOCC2)cc1O — lower, 77%
- NC(=O)c1ccc(-c2nc(-c3ccc4c(c3)OCCO4)c(-c3ccccn3)[nH]2)cc1 — lower, 82%
- O=C1NC(=O)C(c2cn(CCCn3ccnc3)c3ccccc23)=C1Nc1ccccc1 — lower, 52%
- O=C1NC(=O)C(c2c[nH]c3ccccc23)=C1c1c[nH]c2ccccc12 — lower, 69%
- CCCCc1c(-c2ccc(O)cc2)[nH]c2nccnc12 — lower, 12%
- O=C1Nc2ccccc2/C1=C\c1c(Cl)[nH]c2ccccc12 — lower, 61%
